target: Hexose transporter 1 (Plasmodium falciparum) (UniProt O97467); assay: ST_JUDE_LEISH: Cytotoxicity at 2uM final concentration against transgenic Leishmania Mexicana promastigotes LmPfHT that are glucose transport deficient and complemented with the Plasmodium falciparum hexose transporter. Activity is measured by DNA content using SYBR green in vitro; type: functional

Point of comparison: O=C(Cc1ccccc1)NC(Nc1ccc([N+](=O)[O-])cc1)C(Cl)(Cl)Cl (centres undefined), inhibition 1.43%. Against it:
- CS(=O)(=O)c1ccc2c(c1)CCN(CCC1CCC(NC(=O)C(=Cc3cccc(C#N)c3)c3ccc(-c4ccccc4)cc3)CC1)CC2 (centres undefined) — higher, 2.77%
- Nc1ncc(-c2cc3ccccc3o2)c(N)n1 — higher, 2.51%
- N=c1n(CCN2CCCC2)c2ccccc2n1CC(O)c1ccc(Cl)c(Cl)c1 (centres undefined) — higher, 1.57%
- CC(=O)Nc1ccc(CN(Cc2ccc(C)cc2)Cc2cccc(Oc3ccccc3)c2)cc1 — higher, 3.12%
- N#Cc1cccc(NC(=O)C2=C(CCc3ccc4c(c3)OCO4)NC(=O)NC2c2cccc(C#N)c2)c1 (centres undefined) — lower, 0.52%
- Cc1ccc2ccncc2c1N — higher, 3.24%
- CCN(CC)C(=S)N/N=C1/C(=O)Nc2c(C)cccc21 — higher, 4.85%
- O=C(Nc1ccc(S(=O)(=O)N2CCCCC2)cc1)c1cc(-c2ccccc2O)n[nH]1 — higher, 12%
- CC(C)(C)SC1SC(SC(C)(C)C)C(OC(=O)c2ccccc2)C(OC(=O)c2ccccc2)C1OC(=O)c1ccccc1 (centres undefined) — lower, -0.69%
- COc1ccc(CNCc2ccc(-c3cccc(-c4nc5ccccc5[nH]4)c3)cc2)cc1 — higher, 6.56%
- O=C(Nc1cccc(Cl)c1)OC1CCCN2CCCCC12 (centres undefined) — higher, 10.6%
- CN1CCC(N(Cc2ccc(-c3ccc(C(F)(F)F)cc3)cc2)C(=O)Cn2c(SCc3cccc(F)c3F)cc(=O)c3c2CCC3)CC1 — lower, 0.12%
- COc1cc(NC2=NS(=O)(=O)c3cc(Cl)ccc3N2C)cc(OC)c1OC — higher, 6.41%
- O=C(NC1CCN(Cc2ccccc2)CC1)c1ccc(CNC2CCN(Cc3ccccc3)CC2)cc1 — higher, 3.94%
- CCNc1cc(C(=O)N[C@@H](Cc2ccccc2)[C@H](O)CNCCCc2ccc(OC)cc2)cc(N2CCCC2=O)c1 — lower, 0.76%
- CN1CCC[C@H]1COc1ccc(CN2CC[C@H](NC(=O)c3ccc(Cl)c(Cl)c3)C2)cc1Br — higher, 2.26%
- Cc1ccc(NC(=O)N2CCN(CCCCCNC(=O)/C=C/c3ccc(Cl)c(Cl)c3)CC2)cc1C — higher, 7.71%
- Nc1cccc(CNCc2ccc(-c3cccc(-c4nc5ccccc5[nH]4)c3)cc2)c1 — lower, 0.24%
- CC(C)(C)NCCN(Cc1ccc(-c2ccc(C(F)(F)F)cc2)cc1)C(=O)Cn1c(SCc2ccc(F)cc2)nc(=O)c2c1CCC2 — higher, 1.75%
- COc1ccc2[nH]ccc(=NN=Cc3cccnc3)c2c1 — lower, -2.41%
- CC1(C)N=C(N)N=C(N)N1c1ccc(Oc2ccc(Cl)cc2)c(Cl)c1 — lower, -1.08%
- COc1cc2c(cc1OC)C(C(=O)c1ccccc1)=NCC2 — higher, 2.92%
- COc1cccc(CNc2noc(-c3c(-c4ccccc4)noc3C)n2)c1OC — higher, 3.83%
- COc1ccccc1N1CCN(CCCCNC(=O)c2ccc(NC(=O)c3cc4ccccc4o3)cc2)CC1 — lower, 1.36%
- CCN1CCC(N(Cc2ccc(-c3ccc(C(F)(F)F)cc3)cc2)C(=O)Cn2c(SCc3ccc(F)cc3)nc(=O)c3c2CCC3)CC1 — lower, -0.63%
- N=C(N)NC(=O)Nc1cc(Br)c(Br)c(Br)c1 — higher, 3.17%
- CC1(C)NC(N)=NC(=N)N1OCCCOc1cc(Cl)ccc1Cl — higher, 13.5%
- COc1ccc(-c2cccc(CNC3CCN(C)CC3)c2)cc1S(=O)(=O)NCc1ccccc1 — higher, 4.06%
- O=C(/C=C/c1ccc(Cl)c(Cl)c1)N1CCC(CN2CCC(c3c[nH]c4ccncc34)CC2)CC1 — higher, 5.47%
- O=C(NC1CCN(CCN2CCC(c3ccccc3C(F)(F)F)CC2)CC1)c1ccc(-c2ccc(Cl)cc2)cc1 — lower, 0.61%
- COc1ccc2nccc([C@@H](O)CN3CCC(NCCNc4ccccn4)CC3)c2c1 — higher, 9.69%
- CC1(C)NC(N)=NC(=N)N1OCCOc1ccc2ccccc2c1 — lower, -0.86%
- CCN(CC)CCN(Cc1ccc(-c2ccc(C(F)(F)F)cc2)cc1)C(=O)Cn1nc(-c2ccc(C(F)(F)F)cc2)ccc1=O — higher, 2.04%
- CCCCCCCCc1c(C)nc(C)c(Br)c1O — lower, -0.72%
- O=C(Nc1ccc(C(F)(F)F)cc1)c1cccc(S(=O)(=O)NCC2CCCN(CC3CCCCC3)C2)c1 (centres undefined) — higher, 2.62%
- O=C(NC1CC1)c1ccc(N2CCC(Oc3ccc(F)cc3)CC2)nc1 — lower, 1.1%
- CCc1cn2c3c(cc(C(=O)N[C@@H](Cc4ccccc4)[C@H](O)CNCc4ccccc4C)cc13)N(C)S(=O)(=O)CC2 — higher, 2.3%
- CC(C)(C)C(Cn1ccnc1)NCc1c[nH]nc1-c1ccc(-c2ccccc2)cc1 (centres undefined) — higher, 16.9%

— ChEMBL document CHEMBL3433997, “St. Jude Leishmania screening dataset” (2016)
